High-throughput results deposited in PubChem BioAssay by Broad Institute.
TRPM1 prom inh – inhibitors of MITF-driven TRPM1 promoter in melanoma cells; inhibition, % at 12.5 µM; SK-MEL-5 TRPM1 promoter luciferase, 24 h; AID 488899; 330,000 tested, 0.83% active;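 active = mean inhibition across replicates of 60% or more, whatever share of single replicates reaches that level; inconclusive = some that reach 60%, reason not given; inactive = mean inhibition across replicates below 60%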
NSD2 inh – inhibitors of human histone methyltransferase NSD2; O96028; NSD2 peptide methylation, AlphaScreen, 120 min; inhibition, % at 12.5 µM; 310,000 tested, 0.54% active; in the data active = inhibition above about 50%
N-glyco inh – N-linked glycosylation inhibition; AID 588692; reporter increase, % at 12.5 µM; 360,000 tested, 0.23% active; D54 ERlucT glycosylation luciferase reporter, 24 h; percent of 100 nM tunicamycin response;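 active = mean luciferase reporter signal, scaled so untreated is 0 and the glycosylation-blocking control 100, at or above a set limit in every replicate; inconclusive = mean reaches the limit but not every replicate does; inactive = mean below the limit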;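 note: luciferase carries N-glycosylation sites so blocking glycosylation raises the light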
MITF TRPM1 HTS – MITF TRPM1 promoter activation in melanoma cells; activation, % at 12.5 µM; 300,000 tested, 0.75% active; SK-MEL-5 TRPM1-promoter luciferase, 24 h; % of positive control, neutral wells = 0; AID 588334;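 active = mean activation of at least 80% with every replicate also reaching 80%; inconclusive = mean reaches 80% but some replicate falls short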
Wnt bcat act – Wnt/beta-catenin pathway activation; 300,000 tested, 1.2% active; activation, % at 9.35 µM; Wnt/beta-catenin reporter cell assay, activator, plate reader; in the data active = activation above about 30%, passing the limit was not always enough; inconclusive = no clear call, values can overlap the other calls
PfHsp90 set2 – growth inhibition of yeast expressing Plasmodium Hsp90; 310,000 tested, 0.32% active; S. cerevisiae expressing PfHsp90, BacTiter-Glo ATP, 48 h; yeast lacking PDR1 and PDR3 efflux regulators; inhibition, % at 9.4 µM; AID 504621;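 active = every replicate shows inhibition above about 80%, whatever the replicate mean, limit read from the data; inconclusive = mean inhibition reaches the set limit but some replicate falls short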
Numbers stand for hits; i = inactive; ? = inconclusive; nt = no result given. Compounds with a hit are over-represented: about 2.9% of the library has one in this group of screens.

SMILES	TRPM1 prom inh	NSD2 inh	N-glyco inh	MITF TRPM1 HTS	Wnt bcat act	PfHsp90 set2
CCCc1cc(C(=O)Nc2cccc(Cl)c2)no1	nt	nt	i	nt	47	i
Cc1ccc(-c2cc3c(nn2)-c2ccccc2C3=O)cc1	78	i	i	i	i	i
Cc1cc(C(=O)COC(=O)c2ccc(O)cc2O)c(C)n1C(C)C	i	i	i	85	53	i
COc1cccc(NC(=O)c2cc3ccccc3cc2OC)c1	i	i	i	nt	49	i
COc1cc2ccccc2cc1C(=O)Nc1ccc(O)cc1	i	i	i	nt	53	i
C[C@@]12C(=O)Nc3ccc(Br)cc3C(=O)N1[C@H]1c3cc(Br)ccc3OC[C@@H]1[C@@H]2c1ccccc1	i	nt	i	i	i	i
CCOc1ccc(NC(=O)CN(C)C(=O)c2c(-c3ccccc3)noc2C)cc1OCC	i	i	i	i	i	i
O=C(NCCc1ccccc1)c1cc(-c2ccco2)on1	i	i	48	i	141	i
O=C(/C=C/c1cccc([N+](=O)[O-])c1)n1cnc2ccccc21	67	i	i	i	i	i
Cc1cc(N2CCN(CC(C)(C)O)C[C@H]2C)ccc1N1CCN(Cc2ccccc2)[C@H](C)C1	nt	nt	nt	nt	i	nt
O=C(N/N=C/C(Br)=C\c1ccccc1)c1cccs1	nt	i	i	nt	125.8	nt
O=C(NOCc1ccccc1)c1ccc([N+](=O)[O-])cc1	i	i	i	i	37.9	i
CC(C)(C)NCC(=Cc1ccccc1)C(=O)c1ccccc1	98	i	i	i	i	i
O=C1N=c2ccc(Br)cc2=C1c1sc(=S)n(NS(=O)(=O)c2ccccc2)c1O	i	i	i	i	i	i
O=C(NCc1ccco1)C1CCCN(S(=O)(=O)c2ccc([N+](=O)[O-])cc2)C1 (stereo not given)	nt	i	nt	nt	nt	nt
Cc1cc(O)c(-c2cc(C(=O)Nc3cccnc3)[nH]n2)cc1C	i	i	i	137.8	40.4	i
O=C(/C=C/NNC(=O)c1ccccc1)c1ccccc1	i	i	i	i	nt	i
COc1ccc(-c2nc(C3CCCCC3)no2)cc1OC	i	i	i	106	i	i
O=C(c1ccc(-c2ccccc2Cl)o1)N1CCCC(C(F)(F)F)C1 (stereo not given)	i	i	i	?	i	nt
Nc1[nH]c(C(=O)c2ccccc2)c(-c2ccc(Br)cc2)c1C(=O)N1CCN(CCO)CC1	nt	i	nt	nt	nt	nt
Clc1ccc2nc(CNc3nc(N4CCOCC4)nc4c3ncn4-c3ccsc3)[nH]c2c1	nt	i	nt	nt	nt	nt
O=C(NC1CCCCCCC1)NC1CCCCC1	i	i	i	91	58	i
Cc1cc(N2CCNC[C@H]2C)ccc1N1CCN(Cc2ccccc2)[C@@H](C)C1	nt	nt	nt	nt	i	nt
c1ccc(-c2nc(-c3nccc4ccccc34)oc2-c2ccccc2)cc1	i	i	i	109.3	i	i
COc1cc(CNc2ccc(O)cc2)cc(Br)c1OCc1ccccc1	i	i	57	i	i	i
SMILES	TRPM1 prom inh	NSD2 inh	N-glyco inh	MITF TRPM1 HTS	Wnt bcat act	PfHsp90 set2
O=C(CC[C@H]1O[C@@H](n2ccc(=O)[nH]c2=O)[C@H](O)[C@@H]1O)NCCc1c[nH]c2ccccc12	nt	nt	i	nt	i	nt
CCC(C)NC(=O)CSc1ccc(NC(C)=O)cc1 (stereo not given)	i	i	i	i	i	i
O=C(NCCN1C(=O)C2C3C=CC(C3)C2C1=O)c1cc(Cl)cc(Cl)c1 (stereo not given)	nt	i	nt	nt	nt	nt
COc1ccc(C(=O)CC2(O)C(=O)N(CN3CCOCC3)c3ccc(Br)cc32)cc1 (stereo not given)	nt	i	nt	nt	i	nt
COc1ccccc1N1C(=O)N(C(C)=O)C2C1Nc1ccccc1N2C (stereo not given)	69	nt	i	i	i	i
COc1cc2c(c(OC)c1OC)C1(CCCCC1)CC2NC(=O)c1ccncc1 (stereo not given)	nt	nt	nt	nt	i	nt
Nc1nnnn1/N=C/C=C/c1ccccc1	i	i	i	i	nt	i
COc1ccc(-n2c(SCC(=O)NNC(=S)Nc3ccc(C)cc3)nnc2-c2ccccc2)cc1	nt	i	nt	nt	nt	nt
CCOC(=O)C1CCN(Cc2ccc(OC)c(C)c2OC)CC1	i	i	i	i	nt	i
Cc1ccc2c(c1)C=CC(C)(C)S2(=O)=O	i	i	i	i	i	i
C=C(NC(=O)C(=C)NC(=O)c1csc(C2=NC3c4csc(n4)C4NC(=O)c5csc(n5)C(C(C)(O)C(C)O)NC(=O)C5CSC(=N5)/C(=C/C)NC(=O)C(C(C)O)NC(=O)c5csc(n5)C3(CC2)NC(=O)C(C)NC(=O)C(=C)NC(=O)C(=C)NC(=O)C(C(C)C)NC2C=Cc3c(C(C)O)cc(nc3C2O)C(=O)OC4C)n1)C(N)=O (stereo not given)	94	nt	i	i	i	i
Cc1cc(NC(=O)CSc2nc3c(cc2C#N)CCCC3)no1	i	i	i	i	41	i
